Bioassay records deposited in PubChem BioAssay by National Center for Advancing Translational Sciences (NCATS).
This is a sample that favours compounds with a hit; in the whole collection about 19% have one here.
IL1B secr inh = inhibitors of inflammasome signaling (IL-1 beta secretion); activity change, % at 57.5 µM; 360,000 tested, 4.7% active; THP-1 LPS/ATP IL-1B secretion, AlphaLISA, 16 h; active compounds read low; AID 743279; in the data active means activity change below about -50%; inconclusive means mostly about -30% to -49%
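Secreted IL-1B measured by AlphaLISA bead assay after 16 h compound exposure of THP-1 cells; compounds (final up to 57.5 uM) added 1 h before LPS (250 ng/mL) and ATP (1.25 mM) stimulation; lower signal means less secretion.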
TDP1 cell noCPT = qHTS for Inhibitors of human tyrosyl-DNA phosphodiesterase 1 (TDP1): qHTS in cells in absence of CPT; DT40 Tdp1-/- hTDP1 cells, no CPT, ATP luminescence, 48 h; Potency, µM (series often up to 46.2 µM), most hits filed as inhibitors; 420,000 tested, 15% active; AID 686978, 2013; further: nearly all actives have a fitted effect of over 55% in size
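Readout: luminescence from CellTiter-Glo after 30 min in the dark at RT. Cells: DT40 Tdp1-/- with stable hTDP1, 400/well. Exposure: compounds alone, ≥48 hr, 37 °C.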
Chronic BCR inh = chronic active BCR signaling inhibition; ABC-DLBCL IkBa-CBG/CBR reporter, luminescence ratio, 4 h; 340,000 tested, 0.05% active; Potency, µM (titrated, usually from 46.1 µM), most hits filed as inhibitors; active means well fitted inhibition curve with a large enough effect in the signal ratio, with a control signal flat, not every such curve was filed as active; inconclusive means small, poorly fitted or top-dose-only effect, or effect the other way, or a change in a side signal; the % refers to the signal ratio
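Cell line TMD8 (human ABC DLBCL), stably expressing tet-inducible CBG68-IkBa fusion and CBR; IMDM/0.5% FBS; cpd up to 46 uM; dox induction, 4 h, 37C/5% CO2; dual luminescence; green/red ratio; MG132 control.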
SW480 rerep = DNA re-replication induction in SW480 cells. 340,000 tested, 1.8% active. Potency, µM (titrated, usually from 46.1 µM), hits mostly activators. AID 624297. SW480 DNA re-replication, Hoechst DNA content imaging, 48 h; further: nearly all actives have a fitted effect of over 55% in size
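Per well, 250 cells were exposed to pinned compound for 48 hr. Nuclear DNA was visualised with Hoechst (40 min, 37 C) and total object intensity recorded by fluorescence scanning.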
DT40 TDP1 CPT = DT40-hTDP1 cell growth loss with CPT; chicken DT40 Tdp1-/-;hTDP1 cells + 20 nM CPT, ATP luminescence, 48 h; AID 686979; 420,000 tested, 12% active; Potency, µM (series often up to 46.2 µM), actives largely listed as inhibitors; further: nearly all actives have a fitted effect of over 55% in size
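Cell growth measured by CellTiter-Glo luminescence after a minimum 48 h, 37 C compound exposure with 20 nM CPT in Tdp1-knockout DT40 cells stably expressing hTDP1, seeded 400/well; qHTS titration format.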
MCF10A rerep = DNA re-replication induction in MCF 10a cells. MCF 10A DNA re-replication, Hoechst nuclear intensity, 48 h. Potency, µM (series often up to 46.1 µM), hits mostly activators. 350,000 tested, 2.9% active; further: nearly all actives have a fitted effect of over 50% in size
Each line names hits and unclear results; the compound was inactive in the other large screens. Unless noted, the call rests on the fitted dose curve; in most records, active means well fitted curve in the direction sought with a large enough effect; inconclusive means small, poorly fitted or top-dose-only effect, or another doubt; inactive means no such curve, though single readings can be large; an effect the other way counts as inactive or inconclusive.

CCc1cc2c(cc3c(=O)n(CC(=O)NC(C)C)nc(CC)n32)s1	TDP1 cell noCPT 16µM, DT40 TDP1 CPT inconclusive (no result: IL1B secr inh, Chronic BCR inh, SW480 rerep, MCF10A rerep)
Cc1cc(C(=O)N/N=C2\CC(=O)CC(C)(C)C2)c(C)n1-c1ccccc1	DT40 TDP1 CPT inconclusive, MCF10A rerep 21µM
Cc1cc(NS(=O)(=O)c2ccc(Nc3nc(-c4sc(N)nc4C)cs3)cc2)no1	none
C=CC[C@@H](CC(=O)OC(C)(C)C)C(=O)OC[C@@H]1CCCN1C(=O)[C@@H](CC=C)CC(=O)N[C@@H](CO)Cc1ccccc1	TDP1 cell noCPT inconclusive, DT40 TDP1 CPT inconclusive
Cc1cccc(C)c1NC(=O)c1ccc(OCc2c(C)noc2C)cc1	TDP1 cell noCPT 16µM, DT40 TDP1 CPT inconclusive, MCF10A rerep inconclusive
CCOc1ccc(Oc2ccccc2NC(=O)CSCC(=O)Nc2cc(C)on2)cc1	TDP1 cell noCPT 13µM, DT40 TDP1 CPT 23µM
O=C(N1CCOCC1)N1CCN(CC(O)COc2ccc3ccccc3c2)CC1 (centres undefined)	none
CC1(C)Cc2nc(NC3CCCCC3)c(C#N)cc2CO1	TDP1 cell noCPT 23µM, DT40 TDP1 CPT inconclusive
Cc1cccc(-c2nnc3sc(-c4ccccc4)nn23)c1	TDP1 cell noCPT 12.6µM, DT40 TDP1 CPT 20µM
CCOC(=O)C1(C)CCCN(C(=O)c2cc(F)ccc2C)C1 (centres undefined)	none (no result: Chronic BCR inh, SW480 rerep, MCF10A rerep)
NS(=O)(=O)c1ccc(CCNCc2cc(Br)ccc2OCc2ccccc2F)cc1	TDP1 cell noCPT 4.11µM, Chronic BCR inh inconclusive, SW480 rerep inconclusive, DT40 TDP1 CPT 5.8µM, MCF10A rerep inconclusive (no result: IL1B secr inh)
CCN(CC)c1nc2c(c(=O)n(C)c(=O)n2C)n1CCCc1ccccc1	TDP1 cell noCPT 23µM, DT40 TDP1 CPT 21µM
CCOc1ccccc1CNC(=O)C(CC)n1nc(C)c2c(C)n(-c3ccccc3)nc2c1=O (centres undefined)	TDP1 cell noCPT inconclusive, DT40 TDP1 CPT 18µM (no result: IL1B secr inh, Chronic BCR inh, SW480 rerep, MCF10A rerep)
Cc1cccc(NC(=O)c2ccc(OCc3c(C)noc3C)cc2)c1C	TDP1 cell noCPT inconclusive, Chronic BCR inh inconclusive, SW480 rerep inconclusive, DT40 TDP1 CPT inconclusive
CCc1ccc(N(C(=O)c2snc(C(N)=O)c2N)C(C(=O)NC2CCCC2)c2ccco2)cc1 (centres undefined)	IL1B secr inh -64, TDP1 cell noCPT inconclusive, SW480 rerep inconclusive, DT40 TDP1 CPT inconclusive, MCF10A rerep 6.5µM
CCC1CN(C(=O)C2CCN(S(=O)(=O)c3c(C)noc3/C=C/c3ccccc3F)CC2)c2cc(Cl)ccc2O1 (centres undefined)	none (no result: IL1B secr inh, Chronic BCR inh, SW480 rerep, MCF10A rerep)
Cc1cc(C)nc(N/C=C(\C#N)C(=O)c2cccc(CSc3ccccc3)c2)n1	DT40 TDP1 CPT inconclusive (no result: IL1B secr inh, Chronic BCR inh, SW480 rerep, MCF10A rerep)
Cc1noc(C)c1-c1ccc(C(=O)NCc2cccc(Cl)c2)c2occc12	TDP1 cell noCPT inconclusive, DT40 TDP1 CPT inconclusive (no result: Chronic BCR inh, SW480 rerep, MCF10A rerep)
CCOc1ccc(NC(=O)CSc2nccn2-c2cccc(C)c2C)cc1	TDP1 cell noCPT 18µM, DT40 TDP1 CPT 18µM (no result: IL1B secr inh, Chronic BCR inh, SW480 rerep, MCF10A rerep)
CC1(C(=O)Nc2ccccc2Cc2ccccc2)CCN1Cc1ccccc1Cl (centres undefined)	TDP1 cell noCPT 23µM, DT40 TDP1 CPT inconclusive (no result: Chronic BCR inh, SW480 rerep, MCF10A rerep)
CCN(CC)C(=O)c1cccc(NC(=O)c2cc(-c3ccccn3)nc3ccccc23)c1	TDP1 cell noCPT 16µM, DT40 TDP1 CPT inconclusive, MCF10A rerep inconclusive
CCn1c(C)c(C)c2cc(C(=O)N3CCCC3)ccc21	MCF10A rerep inconclusive
COc1ccccc1N1CCN(C(=S)Nc2ccc3nc(N4CCOCC4)cc(C)c3c2)CC1	IL1B secr inh -168.4, TDP1 cell noCPT inconclusive, Chronic BCR inh inconclusive, SW480 rerep inconclusive, DT40 TDP1 CPT inconclusive, MCF10A rerep inconclusive
COc1cccc(CN(C)C(=O)c2ccc(N3CCCC3)c([N+](=O)[O-])c2)c1	TDP1 cell noCPT 23µM, DT40 TDP1 CPT 16µM
CCOc1ccc(NC(=O)CN(C)C(=O)c2ccc(N3CCCCC3)c([N+](=O)[O-])c2)cc1OCC	TDP1 cell noCPT inconclusive, DT40 TDP1 CPT inconclusive
